# Measured values as given in PubChem BioAssay (NCATS).
# Inconclusive results are not listed. The source made the active and inactive calls. Unless noted, calls follow the shape of the dose curve; as a rule, active = well fitted curve in the direction sought with a large enough effect in the repeat runs; inconclusive = weak or mixed curves; inactive = no such curve, though single readings can be large; an effect the other way counts as inactive or inconclusive.
# Columns and labels:
# [1] = molecular target: Cytochrome P450 2D6 (Homo sapiens) (UniProt P10635); test: Cytochrome P450 family 2 subfamily D member 6 (CYP2D6) small molecule antagonists: luciferase biochemical (cell-free) qHTS assay (AID 1645840); also: nearly all actives have a fitted effect of over 55% in size; also: potency is read from the fitted curve at half-maximal effect; as to activity change, negative = inhibition: % is scaled to controls: 0 for no effect and ±100 for the full control effect
# Procedure, shortened: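 P450-Glo CYP2D6 system: proluciferin substrate converted by enzyme to luciferin, read by luminescence proportional to activity. Enzyme-substrate mix with compound 10 min at room temperature, then NADPH regeneration 1 h before detection reagent.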
# [2] = Primary qHTS for inhibitors of nuclear receptor binding SET domain protein 2 (NSD2) in an isogenic RCH-ACV NSD2 p.E1099K mutant (9B) (AID 1645876; active = well fitted curve in the direction sought with a large enough effect; an effect the other way counts as inactive or inconclusive; also: potency is read from the fitted curve at half-maximal effect; nearly all actives have a fitted effect of over 70% in size)
# [3] = Primary qHTS for inhibitors of nuclear receptor binding SET domain protein 2 (NSD2) in an RCH-ACV wild type WT cells (2C) (AID 1645877; active = well fitted curve in the direction sought with a large enough effect; an effect the other way counts as inactive or inconclusive; also: potency is read from the fitted curve at half-maximal effect; nearly all actives have a fitted effect of over 70% in size)
# [4] = molecular target: Catechol O-methyltransferase (Homo sapiens) (UniProt P21964); test: Confirmatory Screen for Target Class Profiling of Small Molecule Inhibitors of Methyltransferases (AID 1745852; calls by dose curve; also: potency is read from the fitted curve at half-maximal effect); conditions: MTase-Glo luminescence, SAH detection, recombinant enzyme; measured here: COMT max response; stronger effect = lower value
# [5] = molecular target: Guanidinoacetate N-methyltransferase (Homo sapiens) (UniProt Q14353); test: as above; conditions: MTase-Glo luminescence, SAH detection, recombinant enzyme; activity change, negative = inhibition: at 57.3 µM (top of the series) unless noted
# [6] = molecular target: Nicotinamide N-methyltransferase (Homo sapiens) (UniProt P40261); test: as above; conditions: MTase-Glo luminescence, SAH detection, recombinant enzyme; measured here: NNMT max response; stronger effect = lower value
# [7] = molecular target: Phenylethanolamine N-methyltransferase (Homo sapiens) (UniProt P11086); test: as above; conditions: MTase-Glo luminescence, SAH detection, recombinant enzyme; measured here: PNMT max response; stronger effect = lower value
# [8] = molecular target: Glutathione peroxidase 1 (Homo sapiens) (UniProt P07203); test: Primary qHTS Assay for Inhibitors of Recombinant Selenoprotein Glutathione Peroxidase 1 (GPX1) (AID 1845191; active = well fitted curve in the direction sought with a large enough effect; an effect the other way counts as inactive or inconclusive; also: nearly all actives have a fitted effect of over 65% in size)
# Procedure, shortened: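 NADPH consumption tracked by fluorescence at 340/450 nm between t=0 and t=15 min, room temperature. Final mix: 10 nM GPX1, 100 nM glutathione reductase, 1 mM GSH, 0.5 mM NADPH, 0.5 mM cumene hydroperoxide, 0.01% BSA; 30 min compound–enzyme preincubation.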
# [9] = molecular target: Phospholipid hydroperoxide glutathione peroxidase GPX4 (Homo sapiens) (UniProt P36969); test: Primary qHTS Assay for Inhibitors of Recombinant Selenoprotein Glutathione Peroxidase 4 (GPX4) (AID 1845192; active = well fitted curve in the direction sought with a large enough effect; an effect the other way counts as inactive or inconclusive; also: nearly all actives have a fitted effect of over 65% in size; as to activity change, negative = inhibition: % is scaled to controls: 0 for no effect and ±100 for the full control effect)
# Procedure, shortened: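 NADPH consumption followed by fluorescence at 340/450 nm, t=0 and after 15 min at room temperature. Reaction started with cumene hydroperoxide (0.5 mM final) after 30 min compound–GPX4 preincubation; final 200 nM GPX4, 100 nM GR, 1 mM GSH, 0.5 mM NADPH.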
# [10] = qHTS drug screen for cell cycle checkpoint inhibitors in PARPi-resistant BRCA-mutant ovarian cancer cell lines. (AID 1963452; calls by dose curve); conditions: PEO1/OlaR viability, CellTiter-Glo luminescence, 96 h, stronger effect = lower value
# Procedure, shortened: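 PEO1, PEO4 and PEO1/OlaR ovarian cancer cells, 600 per well, exposed 96 h at 37C to a dilution series. Viability read by CellTiter-Glo luminescence, normalized to DMSO and empty wells; activity summarized as Z-AUC.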
# [11] = molecular target: Cytochrome P450 2C9 (Homo sapiens) (UniProt P11712); test: Cytochrome P450 family 2 subfamily C member 9 (CYP2C9) small molecule antagonists: luciferase biochemical (cell-free) qHTS assay (AID 1645842); also: nearly all actives have a fitted effect of over 55% in size; also: potency is read from the fitted curve at half-maximal effect; as to activity change, negative = inhibition: % is scaled to controls: 0 for no effect and ±100 for the full control effect
# Procedure, shortened: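 P450-Glo CYP2C9 system: proluciferin substrate with enzyme in mix containing 0.4% BSA, 10 min at room temperature, then NADPH regeneration solution added and incubated 1 h at 37C. Detection reagent stopped reaction; luminescence read after 20 min as RLU.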
# [12] = molecular target: Cytochrome P450 3A4 (Homo sapiens) (UniProt P08684); test: Cytochrome P450 family 3 subfamily A member 4 (CYP3A4) small molecule antagonists: luciferase qHTS assay (AID 1645841); also: nearly all actives have a fitted effect of over 45% in size; also: potency is read from the fitted curve at half-maximal effect
# Procedure, shortened: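 Luminescent CYP3A4 activity readout: compounds plus enzyme-substrate mix 10 min at room temperature, reaction started with NADPH regenerating system for 1 h, stopped with detection reagent, read after 20 min. Ketoconazole served as control.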
# [13] = molecular target: Tumor susceptibility gene 101 protein (Homo sapiens) (UniProt Q99816); test: qHTS Assay for Iinhibitors of HIV-1 Budding by Blocking the Interaction of PTAP/TSG101: Hit Validation (AID 651600; active = well fitted curve in the direction sought with a large enough effect; an effect the other way counts as inactive or inconclusive; also: % is scaled to controls: 0 for no effect and ±100 for the full control effect; nearly all actives have a fitted effect of over 70% in size)
# Procedure, shortened: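 FITC-PTAP peptide (50 nM final) binding to Tsg101 binding domain (10 uM final) was measured by polarization after 20 min at r.t. with compounds, in 10 mM HEPES pH 7.5 buffer with 0.15 M NaCl and 0.01% Tween 20.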
# [14] = molecular target: Rap guanine nucleotide exchange factor 3 (Homo sapiens) (UniProt O95398); test: Confirmatory qHTS for antagonist of cAMP-regulated guanine nucleotide exchange factor 3 (EPAC1) (AID 1645880; active = well fitted curve in the direction sought with a large enough effect; an effect the other way counts as inactive or inconclusive;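 also: plate controls were DMSO only for no effect and full effect of the ATA control for full effect; nearly all actives have a fitted effect of over 55% in size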)
# Procedure, shortened: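 Released BODIPY-GDP fluoresces less than Rap1-bound BODIPY-GDP; the signal is followed at 480/540 nm at 5-min intervals over 30 min, after 5 min at room temperature. Reactions contain 100 nM EPAC1, 250 nM RAP1B-BODIPY-GDP and 50 uM GDP; results are normalized to ATA and DMSO.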
# [15] = molecular target: Rap guanine nucleotide exchange factor 3 (Homo sapiens) (UniProt O95398); test: Confirmatory qHTS for agonist of cAMP-regulated guanine nucleotide exchange factor 3 (EPAC1) (AID 1645881; active = well fitted curve in the direction sought with a large enough effect; an effect the other way counts as inactive or inconclusive; also: potency is read from the fitted curve at half-maximal effect; nearly all actives have a fitted effect of over 75% in size)
# [16] = molecular target: Rap guanine nucleotide exchange factor 4 (Homo sapiens) (UniProt Q8WZA2); test: Confirmatory qHTS for agonist of cAMP-regulated guanine nucleotide exchange factor 4 (EPAC2) (AID 1645884; active = well fitted curve in the direction sought with a large enough effect; an effect the other way counts as inactive or inconclusive;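 also: nucleotide exchange releases bodipy-GDP from Rap1 and this lowers its fluorescence; % is scaled to controls: 0 for no effect and ±100 for the full control effect; nearly all actives have a fitted effect of over 65% in size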)
# [17] = molecular target: Rap guanine nucleotide exchange factor 4 (Homo sapiens) (UniProt Q8WZA2); test: Confirmatory qHTS for antagonist of cAMP-regulated guanine nucleotide exchange factor 4 (EPAC2) (AID 1645885; active = well fitted curve in the direction sought with a large enough effect; an effect the other way counts as inactive or inconclusive; also: potency is read from the fitted curve at half-maximal effect; nearly all actives have a fitted effect of over 25% in size)
# [18] = molecular target: Rap guanine nucleotide exchange factor 3 (Homo sapiens) (UniProt O95398); test: Counterscreen qHTS for agonist of cAMP-regulated guanine nucleotide exchange factor 3 (EPAC1) (AID 1645889; active = well fitted curve in the direction sought with a large enough effect; an effect the other way counts as inactive or inconclusive; also: potency is read from the fitted curve at half-maximal effect; nearly all actives have a fitted effect of over 40% in size)
# Procedure, shortened: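 Rap1B-BODIPY-GDP 250 nM + GDP 50 uM; cpds 7-pt, final 9.74 nM–152 uM (activator mode) or from 7.32 nM upwards (inhibitor mode); RT; FI 480/540 nm at 5 and 30 min, then ± cAMP, reread.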
# Sequence of Phospholipid hydroperoxide glutathione peroxidase GPX4 (Homo sapiens) (P36969 whole entry, looked up): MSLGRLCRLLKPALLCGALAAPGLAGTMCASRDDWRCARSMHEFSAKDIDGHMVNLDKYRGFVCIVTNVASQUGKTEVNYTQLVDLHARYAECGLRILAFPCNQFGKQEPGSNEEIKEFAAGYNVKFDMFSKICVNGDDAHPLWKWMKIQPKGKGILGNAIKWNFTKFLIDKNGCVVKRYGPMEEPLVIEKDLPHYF
# Sequence of Glutathione peroxidase 1 (Homo sapiens) (P07203 whole entry, looked up): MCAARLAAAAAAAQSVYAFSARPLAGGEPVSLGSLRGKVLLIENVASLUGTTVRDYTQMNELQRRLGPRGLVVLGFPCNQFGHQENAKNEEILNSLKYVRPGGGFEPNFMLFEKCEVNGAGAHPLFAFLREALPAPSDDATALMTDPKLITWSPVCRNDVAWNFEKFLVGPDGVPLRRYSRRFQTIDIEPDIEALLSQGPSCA
# Sequence of Cytochrome P450 2D6 (Homo sapiens) (P10635 whole entry, looked up): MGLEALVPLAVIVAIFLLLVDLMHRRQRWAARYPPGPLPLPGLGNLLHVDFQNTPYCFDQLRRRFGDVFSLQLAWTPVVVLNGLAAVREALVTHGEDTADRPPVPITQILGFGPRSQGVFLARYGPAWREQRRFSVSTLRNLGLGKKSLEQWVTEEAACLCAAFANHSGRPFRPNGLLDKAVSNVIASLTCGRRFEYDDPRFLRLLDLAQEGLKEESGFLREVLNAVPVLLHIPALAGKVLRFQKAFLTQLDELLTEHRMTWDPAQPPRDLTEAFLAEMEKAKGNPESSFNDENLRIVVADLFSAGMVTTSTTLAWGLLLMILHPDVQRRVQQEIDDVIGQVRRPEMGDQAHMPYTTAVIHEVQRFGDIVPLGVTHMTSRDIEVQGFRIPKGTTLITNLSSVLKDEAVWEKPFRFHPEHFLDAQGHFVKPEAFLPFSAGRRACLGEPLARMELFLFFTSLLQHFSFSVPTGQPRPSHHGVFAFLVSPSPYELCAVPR
# Sequence of Cytochrome P450 2C9 (Homo sapiens) (P11712 whole entry, looked up): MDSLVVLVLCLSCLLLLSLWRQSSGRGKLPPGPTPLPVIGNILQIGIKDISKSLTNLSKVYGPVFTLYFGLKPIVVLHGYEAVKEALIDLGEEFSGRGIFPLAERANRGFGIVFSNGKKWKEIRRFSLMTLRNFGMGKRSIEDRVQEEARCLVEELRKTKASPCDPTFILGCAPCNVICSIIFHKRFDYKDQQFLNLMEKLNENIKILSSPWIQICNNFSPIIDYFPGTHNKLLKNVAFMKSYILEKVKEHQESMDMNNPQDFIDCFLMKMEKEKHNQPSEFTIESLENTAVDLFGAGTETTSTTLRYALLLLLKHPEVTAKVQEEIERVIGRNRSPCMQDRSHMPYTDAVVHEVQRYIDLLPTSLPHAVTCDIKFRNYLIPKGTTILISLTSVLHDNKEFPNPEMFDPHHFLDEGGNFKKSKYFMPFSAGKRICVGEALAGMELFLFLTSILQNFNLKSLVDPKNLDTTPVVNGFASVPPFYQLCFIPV
# Sequence of Rap guanine nucleotide exchange factor 3 (Homo sapiens) (O95398 whole entry, looked up): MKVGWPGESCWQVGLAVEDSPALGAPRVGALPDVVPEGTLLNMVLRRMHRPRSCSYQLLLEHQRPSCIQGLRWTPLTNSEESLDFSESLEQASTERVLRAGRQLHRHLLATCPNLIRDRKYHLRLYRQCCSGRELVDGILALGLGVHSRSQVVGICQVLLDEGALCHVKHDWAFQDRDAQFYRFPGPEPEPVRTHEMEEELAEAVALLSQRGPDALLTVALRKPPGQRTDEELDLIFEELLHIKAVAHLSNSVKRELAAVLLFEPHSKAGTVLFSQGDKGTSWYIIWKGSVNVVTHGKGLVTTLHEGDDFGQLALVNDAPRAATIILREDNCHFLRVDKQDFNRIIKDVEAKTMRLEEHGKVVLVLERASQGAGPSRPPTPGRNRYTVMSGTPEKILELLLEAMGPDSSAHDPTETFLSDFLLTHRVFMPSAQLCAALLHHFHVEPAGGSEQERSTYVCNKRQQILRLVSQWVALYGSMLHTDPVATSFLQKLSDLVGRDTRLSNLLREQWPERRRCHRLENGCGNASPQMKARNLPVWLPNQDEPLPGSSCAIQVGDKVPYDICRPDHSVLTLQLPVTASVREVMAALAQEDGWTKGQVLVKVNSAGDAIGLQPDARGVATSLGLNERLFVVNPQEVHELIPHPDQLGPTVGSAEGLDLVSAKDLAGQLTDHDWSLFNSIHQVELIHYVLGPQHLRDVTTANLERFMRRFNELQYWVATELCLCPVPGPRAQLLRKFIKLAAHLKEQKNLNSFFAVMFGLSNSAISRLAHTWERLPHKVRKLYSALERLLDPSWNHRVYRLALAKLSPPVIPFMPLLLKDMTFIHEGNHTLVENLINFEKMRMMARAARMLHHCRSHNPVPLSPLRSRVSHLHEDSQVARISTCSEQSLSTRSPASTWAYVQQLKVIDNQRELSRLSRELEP
# Sequence of Cytochrome P450 3A4 (Homo sapiens) (P08684 whole entry, looked up): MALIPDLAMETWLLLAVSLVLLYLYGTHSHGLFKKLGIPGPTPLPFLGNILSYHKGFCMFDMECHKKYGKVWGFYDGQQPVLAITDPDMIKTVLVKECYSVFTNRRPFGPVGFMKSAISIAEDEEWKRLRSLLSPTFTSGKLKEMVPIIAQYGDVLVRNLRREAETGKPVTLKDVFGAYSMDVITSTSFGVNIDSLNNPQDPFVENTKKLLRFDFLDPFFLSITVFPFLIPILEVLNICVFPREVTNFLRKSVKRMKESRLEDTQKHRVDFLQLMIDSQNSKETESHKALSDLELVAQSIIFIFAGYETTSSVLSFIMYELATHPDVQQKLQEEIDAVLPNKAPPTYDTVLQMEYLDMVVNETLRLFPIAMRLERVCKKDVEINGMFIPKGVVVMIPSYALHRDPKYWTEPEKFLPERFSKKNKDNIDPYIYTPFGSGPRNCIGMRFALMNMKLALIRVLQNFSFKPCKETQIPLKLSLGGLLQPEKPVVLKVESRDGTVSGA
# Sequence of Rap guanine nucleotide exchange factor 4 (Homo sapiens) (Q8WZA2 whole entry, looked up): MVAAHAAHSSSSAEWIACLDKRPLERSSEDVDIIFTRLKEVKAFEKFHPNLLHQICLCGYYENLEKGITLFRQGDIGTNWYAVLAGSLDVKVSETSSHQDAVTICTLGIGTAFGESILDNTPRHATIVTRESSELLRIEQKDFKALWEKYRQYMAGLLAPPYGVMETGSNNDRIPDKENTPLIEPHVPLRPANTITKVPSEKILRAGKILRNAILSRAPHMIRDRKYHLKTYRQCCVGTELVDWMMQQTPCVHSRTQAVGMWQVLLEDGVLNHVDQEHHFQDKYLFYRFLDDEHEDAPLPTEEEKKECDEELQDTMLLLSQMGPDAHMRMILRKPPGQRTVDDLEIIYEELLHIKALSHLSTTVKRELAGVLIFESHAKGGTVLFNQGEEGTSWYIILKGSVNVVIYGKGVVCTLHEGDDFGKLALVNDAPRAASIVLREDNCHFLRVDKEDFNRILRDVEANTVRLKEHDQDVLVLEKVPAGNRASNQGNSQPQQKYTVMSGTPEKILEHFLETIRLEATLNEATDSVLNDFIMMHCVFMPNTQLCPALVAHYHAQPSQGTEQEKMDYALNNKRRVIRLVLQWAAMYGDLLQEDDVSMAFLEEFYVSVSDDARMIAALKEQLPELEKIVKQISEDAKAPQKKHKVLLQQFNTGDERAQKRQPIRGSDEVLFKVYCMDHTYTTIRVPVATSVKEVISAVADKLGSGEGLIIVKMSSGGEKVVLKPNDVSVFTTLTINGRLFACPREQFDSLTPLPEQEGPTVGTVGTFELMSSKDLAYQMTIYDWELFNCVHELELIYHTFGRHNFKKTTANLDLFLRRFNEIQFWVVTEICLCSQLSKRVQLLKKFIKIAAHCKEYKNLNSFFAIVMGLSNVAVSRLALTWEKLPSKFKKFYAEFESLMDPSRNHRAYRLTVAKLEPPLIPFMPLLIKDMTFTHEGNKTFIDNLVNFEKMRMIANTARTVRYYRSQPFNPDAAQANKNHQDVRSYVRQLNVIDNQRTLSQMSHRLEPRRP
# Sequence of Tumor susceptibility gene 101 protein (Homo sapiens) (Q99816 whole entry, looked up, the tested form may be a part): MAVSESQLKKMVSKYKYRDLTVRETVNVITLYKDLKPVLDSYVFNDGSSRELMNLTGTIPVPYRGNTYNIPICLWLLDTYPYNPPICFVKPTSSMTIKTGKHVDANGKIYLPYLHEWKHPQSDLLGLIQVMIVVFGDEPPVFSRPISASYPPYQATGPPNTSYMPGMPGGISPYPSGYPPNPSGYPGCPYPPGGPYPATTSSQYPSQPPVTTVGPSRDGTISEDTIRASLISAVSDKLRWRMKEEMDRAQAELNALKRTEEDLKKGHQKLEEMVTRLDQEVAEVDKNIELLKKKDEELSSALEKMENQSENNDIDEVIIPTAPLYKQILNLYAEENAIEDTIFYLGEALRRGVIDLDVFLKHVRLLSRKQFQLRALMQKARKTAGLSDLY
# Sequence of Nicotinamide N-methyltransferase (Homo sapiens) (P40261 whole entry, looked up): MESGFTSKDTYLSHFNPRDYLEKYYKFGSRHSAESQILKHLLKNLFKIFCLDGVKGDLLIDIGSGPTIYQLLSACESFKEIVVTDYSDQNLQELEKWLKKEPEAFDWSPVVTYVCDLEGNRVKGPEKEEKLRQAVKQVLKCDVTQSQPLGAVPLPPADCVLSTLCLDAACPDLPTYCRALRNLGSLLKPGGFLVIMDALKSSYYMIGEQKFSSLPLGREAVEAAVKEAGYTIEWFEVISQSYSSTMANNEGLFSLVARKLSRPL
# Sequence of Phenylethanolamine N-methyltransferase (Homo sapiens) (P11086 whole entry, looked up): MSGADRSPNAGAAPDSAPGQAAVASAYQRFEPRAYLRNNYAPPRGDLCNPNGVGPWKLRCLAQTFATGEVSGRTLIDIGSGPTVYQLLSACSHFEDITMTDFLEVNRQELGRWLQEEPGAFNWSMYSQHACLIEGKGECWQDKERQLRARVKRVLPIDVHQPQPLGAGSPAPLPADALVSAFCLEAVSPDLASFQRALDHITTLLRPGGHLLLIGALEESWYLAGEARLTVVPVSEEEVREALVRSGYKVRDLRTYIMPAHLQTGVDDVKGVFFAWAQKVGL
smiles,measurement,setting,value
Nc1nc(Nc2ccc3c(c2)CC[C@@H](N2CCCC2)CC3)nn1-c1cc2c(nn1)-c1ccccc1CCC2,Potency,[1],5.35 µM (active)
same,Potency,[2],2.63 µM (active)
same,Potency,[3],3.32 µM (active)
same,activity,[4],-19.2%
same,Potency,[5],24.1 µM (active)
same,activity,[6],-19.6%
same,activity,[7],-24%
same,Potency,[8],inactive
same,Potency,[9],inactive
same,Z-AUC,[10],0.211 (inactive)
same,Z-AUC,[10]; measured here: PEO1 parental Z-AUC,-0.494
same,Z-AUC,[10]; measured here: PEO4 Z-AUC,-0.517
O=C(CCCCCn1c(=O)c2sccc2n(CC(=O)Nc2cccc(Cl)c2)c1=O)NCc1ccc2c(c1)OCO2,Potency,[11],0.239 µM (active)
COc1ccc(NC(=O)CSc2nnc(NC(=O)NC3CCCCC3)s2)cc1OC,Potency,[11],21.3 µM (active)
CC(C)(C)NC(=O)[C@@H]1C[C@@H]2CCCC[C@@H]2CN1CC(O)[C@H](Cc1ccccc1)NC(=O)[C@@H](CC(N)=O)NC(=O)c1ccc2ccccc2n1 (stereo not given in full),Potency,[11],12 µM (active)
CC1=C(C(=O)Nc2cccc(-c3nn[nH]n3)c2)C(c2ccccc2Cl)N=C(Nc2nc3ccccc3o2)N1 (stereo not given),Potency,[11],0.536 µM (active)
Oc1ccc(C2(c3ccccc3F)CCC(F)(F)CC2)cc1,Potency,[12],12 µM (active)
same,Potency,[11],2.13 µM (active)
C[S+](=O)([O-])Nc1ccc(-c2ccc3nc(-c4cccc(OC(F)(F)F)c4)[nH]c3c2)cc1,Potency,[12],inactive
COc1ccc(OC)c(/C=C(\C#N)c2nc3ccccc3c(=O)[nH]2)c1,Potency,[13],inactive
same,Potency,[1],inactive
same,Potency,[11],1.51 µM (active)
CCOc1ccc(C(=O)NCCS(=O)(=O)N2CCN(c3ccccc3F)CC2)cc1OCC,Potency,[11],2.13 µM (active)
CN[C@@H](C)C(=O)N[C@H](C(=O)N1CCC[C@H]1c1nc(C(=O)c2ccc(F)cc2)cs1)C1CCCCC1,Potency,[1],inactive
same,Potency,[11],inactive
same,Potency,[8],inactive
same,Potency,[9],inactive
CN(CCCCCCCCCCN(C)C(=O)Oc1cccc([N+](C)(C)C)c1)C(=O)Oc1cccc([N+](C)(C)C)c1,Potency,[1],inactive
same,Potency,[11],inactive
same,Potency,[8],inactive
same,Potency,[9],inactive
CN[C@@H]1[C@@H](O)[C@@H](O[C@@H]2[C@@H](O)[C@H](O[C@H]3O[C@H]([C@@H](C)NC)CC[C@H]3N)[C@@H](N)C[C@H]2N)OC[C@]1(C)O,Potency,[1],inactive
same,Potency,[8],inactive
CCC=CCC=CCC=CCCCCCCCC(=O)O,Potency,[1],inactive
same,Potency,[8],inactive
same,Potency,[9],inactive
CC1=C(C(=O)Nc2cccc(-c3ccn[nH]3)c2)C(c2ccccc2Cl)N=C(Nc2nc3ccccc3o2)N1 (stereo not given),Potency,[11],0.477 µM (active)
CCOC(=O)c1c(NC(=O)c2ccc(S(=O)(=O)N(C)C3CCCCC3)cc2)sc2c1CCN(C(C)C)C2,Potency,[1],9.52 µM (active)
same,Potency,[14],inactive
same,Potency,[15],89.1 µM (active)
same,Potency,[16],inactive
same,Potency,[17],4.26 µM (active)
same,Potency,[18],20 µM (active)
Cc1ccnc(NC(c2ccccc2F)c2ccc3cccnc3c2O)c1 (stereo not given),Potency,[11],23.9 µM (active)
N[C@@H]1CCCCN(c2c(F)cc3c(=O)c(C(=O)O)cn(C4CC4)c3c2Cl)C1,Potency,[1],inactive
same,Potency,[11],inactive
same,Potency,[8],inactive
same,Potency,[9],inactive
Nc1nc(N)c(S(=O)(=O)c2ccccc2)c(Nc2ccc(Br)cc2)n1,Potency,[11],4.77 µM (active)
O=C(CSc1nnc(-c2cccc(F)c2)c(-c2cccc(F)c2)n1)NC1CCCCC1,Potency,[11],1.51 µM (active)
